PubChem BioAssay (EPA / NIEHS)
The source made the active and inactive calls. How the source made its calls: active means hit-call score of the fitted dose curve at least 0.9, where 1 is the maximum; inactive means score below 0.9.

How the values were obtained:
[1] = read-out: Tissue plasminogen activator (tPA), PLAT (gene 5327); test: BSK_BE3C_tPA: BioMAP Diversity Plus: BE3C Assay for Tissue plasminogen activator (tPA) Biomarker Activity (AID 2283041); conditions: primary human bronchial epithelial cells; actives raise or lower the signal
Procedure, shortened: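 Primary human lung bronchial epithelial cultures receive test chemical; after 24 h, tPA is quantified by ELISA, and gain or loss of signal is fitted bidirectionally relative to DMSO baseline.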

[2] = read-out: Interleukin-8 (IL8), CXCL8 (gene 3576); test: BSK_CASM3C_IL8: BioMAP Diversity Plus: CASM3C Assay for Interleukin-8 (IL8) Biomarker Activity (AID 2283042); conditions: primary human coronary artery smooth muscle cells; actives raise or lower the signal;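 further: IL-8 protein level quantified by ELISA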
[3] = read-out: Human Leukocyte Antigen - DR isotype (HLADR), HLA-DRA (gene 3122); test: BSK_CASM3C_HLADR: BioMAP Diversity Plus: CASM3C Assay for Human Leukocyte Antigen - DR isotype (HLADR) Biomarker Activity (AID 2283043); conditions: primary human coronary artery smooth muscle cells; actives raise or lower the signal;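 further: cell-surface HLA-DR protein level quantified by ELISA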
[4] = read-out: Macrophage colony-stimulating factor (MCSF), CSF1 (gene 1435); test: BSK_CASM3C_MCSF: BioMAP Diversity Plus: CASM3C Assay for Macrophage colony-stimulating factor (MCSF) Biomarker Activity (AID 2283044); conditions: primary human coronary artery smooth muscle cells; actives raise or lower the signal;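 further: M-CSF protein amount quantified by ELISA after 24 h exposure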
[5] = read-out: Low-density lipoprotein receptor (LDLR), LDLR (gene 3949); test: BSK_CASM3C_LDLR: BioMAP Diversity Plus: CASM3C Assay for Low-density lipoprotein receptor (LDLR) Biomarker Activity (AID 2283045); conditions: primary human coronary artery smooth muscle cells; actives raise or lower the signal;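 further: LDLR protein level on the cell surface quantified by ELISA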
[6] = read-out: Monocyte Chemoattractant Protein-1 (MCP1), CCL2 (gene 6347); test: BSK_CASM3C_MCP1: BioMAP Diversity Plus: CASM3C Assay for Monocyte Chemoattractant Protein-1 (MCP1) Biomarker Activity (AID 2283046); conditions: primary human coronary artery smooth muscle cells; actives raise or lower the signal;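 further: MCP-1 level quantified by ELISA 24 h after dosing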
[7] = BSK_CASM3C_Proliferation: Cell Proliferation Assessment in the BioMAP Diversity Plus: CASM3C Assay (AID 2283047); conditions: primary human coronary artery smooth muscle cells;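 further: sulforhodamine B total protein stain as relative cell number at 560 nm; sub-confluent cells exposed 48 h before staining; fitted both ways against DMSO so gain or loss of cell number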
[8] = read-out: Monokine induced gamma interferon (MIG), CXCL9 (gene 4283); test: BSK_CASM3C_MIG: BioMAP Diversity Plus: CASM3C Assay for Monokine induced gamma interferon (MIG) Biomarker Activity (AID 2283048); conditions: primary human coronary artery smooth muscle cells; actives raise or lower the signal;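 further: MIG protein level measured by ELISA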
[9] = read-out: serum amyloid A (SAA), SAA1 (gene 6288); test: BSK_CASM3C_SAA: BioMAP Diversity Plus: CASM3C Assay for serum amyloid A (SAA) Biomarker Activity (AID 2283049); conditions: primary human coronary artery smooth muscle cells; actives raise or lower the signal;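 further: SAA protein level quantified by ELISA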
[10] = BSK_CASM3C_SRB: Viability Assessment in the BioMAP Diversity Plus: CASM3C Assay (AID 2283050); conditions: primary human coronary artery smooth muscle cells;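 further: total protein by SRB staining as cytotoxicity measure in parallel cultures; cells exposed to compound for 24 h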
[11] = read-out: Thrombomodulin, THBD (gene 7056); test: BSK_CASM3C_Thrombomodulin: BioMAP Diversity Plus: CASM3C Assay for Thrombomodulin Biomarker Activity (AID 2283051); conditions: primary human coronary artery smooth muscle cells; actives raise or lower the signal;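 further: thrombomodulin protein level measured by ELISA 24 h after dosing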
[12] = read-out: Tissue Factor, F3 (gene 2152); test: BSK_CASM3C_TissueFactor: BioMAP Diversity Plus: CASM3C Assay for Tissue Factor Biomarker Activity (AID 2283052); conditions: primary human coronary artery smooth muscle cells; actives raise or lower the signal;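 further: cell surface tissue factor protein level read by ELISA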
[13] = read-out: Interferon-gamma inducible Protein 10 (IP10), CXCL10 (gene 3627); test: BSK_hDFCGF_IP10: BioMAP Diversity Plus: hDFCGF Assay for Interferon-gamma inducible Protein 10 (IP10) Biomarker Activity (AID 2283053); conditions: primary human foreskin fibroblasts; actives raise or lower the signal
Procedure, shortened: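 Primary foreskin fibroblasts, human; 24 h compound exposure; IP-10 by ELISA; bidirectional fit vs DMSO.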

[14] = read-out: Urokinase-type plasminogen activator receptor (uPAR), PLAUR (gene 5329); test: BSK_CASM3C_uPAR: BioMAP Diversity Plus: CASM3C Assay for Urokinase-type plasminogen activator receptor (uPAR) Biomarker Activity (AID 2283054); conditions: primary human coronary artery smooth muscle cells; actives raise or lower the signal;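 further: cell-surface uPAR protein level quantified by ELISA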
[15] = read-out: Vascular cell adhesion molecule 1 (VCAM1), VCAM1 (gene 7412); test: BSK_CASM3C_VCAM1: BioMAP Diversity Plus: CASM3C Assay for Vascular cell adhesion molecule 1 (VCAM1) Biomarker Activity (AID 2283055); conditions: primary human coronary artery smooth muscle cells; actives raise or lower the signal;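 further: VCAM-1 protein level quantified by ELISA on the cells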
[16] = read-out: Collagen III, COL3A1 (gene 1281); test: BSK_hDFCGF_CollagenIII: BioMAP Diversity Plus: hDFCGF Assay for Collagen III Biomarker Activity (AID 2283056); conditions: primary human foreskin fibroblasts; actives raise or lower the signal
Procedure, shortened: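 Response relative to DMSO, fitted in both directions, reflects ELISA-measured collagen III in human primary skin fibroblasts 24 h after compound addition.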

[17] = BSK_hDFCGF_Proliferation: Cell Proliferation Assessment in the BioMAP Diversity Plus: hDFCGF Assay (AID 2283059); conditions: primary human foreskin fibroblasts;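 further: curves fitted for both rise and fall of signal versus DMSO baseline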
Procedure, shortened: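 Steps: dose primary human dermal fibroblasts (foreskin); […] fix in 10% TCA; stain with 0.1% SRB; read 560 nm; fit gain or loss of signal against DMSO.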

[18] = read-out: Macrophage colony-stimulating factor (MCSF), CSF1 (gene 1435); test: BSK_hDFCGF_MCSF: BioMAP Diversity Plus: hDFCGF Assay for Macrophage colony-stimulating factor (MCSF) Biomarker Activity (AID 2283060); conditions: primary human foreskin fibroblasts; actives raise or lower the signal
Procedure, shortened: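 fibroblasts (human foreskin, primary), 24 h post-dose; M-CSF by ELISA; bidirectional fit, DMSO = baseline.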

[19] = read-out: Interleukin-8 (IL8), CXCL8 (gene 3576); test: BSK_hDFCGF_IL8: BioMAP Diversity Plus: hDFCGF Assay for Interleukin-8 (IL8) Biomarker Activity (AID 2283058); conditions: primary human foreskin fibroblasts; actives raise or lower the signal
Procedure, shortened: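 Fibroblast monolayers (human foreskin, hDFCGF) received test chemical for 24 h before ELISA detection of IL-8; either increases or decreases relative to DMSO count as activity.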

[20] = read-out: Epidermal growth factor receptor (EGFR), EGFR (gene 1956); test: BSK_hDFCGF_EGFR: BioMAP Diversity Plus: hDFCGF Assay for Epidermal growth factor receptor (EGFR) Biomarker Activity (AID 2283057); conditions: primary human foreskin fibroblasts; actives raise or lower the signal
Procedure, shortened: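 hDFCGF system, primary human foreskin fibroblasts; compound 24 h; EGFR measured by ELISA; DMSO = negative control/baseline; bidirectional fitting.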

Measured: AC50

COc1cc(OC)nc(NC(=O)NS(=O)(=O)Nc2ccccc2C(=O)N(C)C)n1
active: [2] 0.0224 µM
not listed: [19] | [20]
inactive: all other assays above

CC(C)(C)c1ccc(O)c(O)c1
active: [11] 20 µM | [13] 32.3 µM | [15] 4.99 µM | [16] 34.7 µM | [17] 7.12 µM | [18] 31.1 µM
not listed: [2] | [7] | [19] | [20]
inactive: all other assays above

Cc1[nH]nc2c1N=C(c1ccccc1Cl)c1cc([N+](=O)[O-])ccc1N2
active: [1] 20 µM | [3] 8.7 µM | [4] 0.581 µM | [7] 0.807 µM | [8] 7.47 µM | [9] 0.641 µM | [15] 9.37 µM | [17] 0.187 µM
not listed: [19] | [20]
inactive: all other assays above

CCCCCc1ccc(O)cc1
active: [1] 11.6 µM | [2] 20 µM | [3] 12.8 µM | [4] 14.6 µM | [5] 10.4 µM | [6] 14 µM | [7] 11.6 µM | [8] 15.4 µM | [9] 12.7 µM | [10] 15.9 µM | [11] 34 µM | [12] 12 µM | [13] 33.2 µM | [14] 14.4 µM | [15] 13.1 µM | [16] 12.5 µM | [17] 8.97 µM | [18] 25.5 µM

C=CC(=C)CC/C=C(\C)CCC=C(C)C
active: [16] 3.62 µM | [17] 6.49 µM
not listed: [19] | [20]
inactive: all other assays above

NC(=NCCCCCCN=C(N)/N=C(\N)Nc1ccc(Cl)cc1)/N=C(\N)Nc1ccc(Cl)cc1
active: [1] 1.37 µM | [2] 9.32 µM | [3] 6.06 µM | [4] 7.55 µM | [5] 5.55 µM | [7] 4.91 µM | [8] 13.2 µM | [9] 5.67 µM | [10] 4.9 µM | [11] 4.64 µM | [12] 2.1 µM | [13] 8.17 µM | [14] 4.86 µM | [15] 9.65 µM | [16] 1.18 µM | [17] 1.44 µM | [18] 4.84 µM
inactive: [19]

CCCCCCCCCCCCOS(=O)(=O)O
active: [1] 27.5 µM | [13] 26.3 µM | [17] 16 µM | [18] 30.9 µM
not listed: [6] | [9] | [19] | [20]
inactive: all other assays above

N=C(N)c1ccc(OCCCCCOc2ccc(C(=N)N)cc2)cc1
active: [2] 24.1 µM | [3] 17.5 µM | [4] 15 µM | [7] 12.4 µM | [13] 17.5 µM | [20] 29.1 µM | [17] 12.1 µM | [18] 20.6 µM
not listed: [14] | [19]
inactive: all other assays above

Clc1ccc(Nc2nnc(Cc3ccncc3)c3ccccc23)cc1
active: [7] 3.48 µM | [9] 0.507 µM | [12] 8.4 µM
not listed: [8] | [19] | [20]
inactive: all other assays above

OCC(CO)(CBr)CBr
not listed: [19] | [20]
inactive: all other assays above

COC1=CC(=O)C[C@@H](C)[C@]12Oc1c(Cl)c(OC)cc(OC)c1C2=O
active: [6] 4.25 µM | [7] 7.06 µM | [12] 2.12 µM
not listed: [1] | [20]
inactive: all other assays above

CCCCC=O
not listed: [19] | [20]
inactive: all other assays above
